The list is not random: actives were taken first. Their share in the collection is about 3.1%.
ARNT TACC3 PPI = ARNT/TACC3 interaction disruption | Q9Y6A5 | AlphaScreen His-ARNT PAS-B/GST-TACC3 binding, luminescence; TACC3 fragment carries E629A point mutation | inhibition, % at 9.99 µM | 390,000 tested, 0.66% active | AID 623870;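 active = mean inhibition of replicates at least 50% and at least half of replicates each reaching 50%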;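 note: 0% = complete ARNT plus TACC3 wells and 100% = ARNT alone without TACC3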
HSF1 inh = HSF1 inhibition; NIH3T3-HGL HSE-luciferase, MG132-induced, luminescence 8 h; hits give low values; activity change, negative = inhibition, % at 7.5 µM (by protocol); 300,000 tested, 0.77% active; AID 2098;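 active = more than half of replicate wells show activity change below -50%, luminescence cut by over half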;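 note: luciferase reports HSF-1 transcriptional activity via heat shock element; 0% = median of DMSO wells and -100% = zero luminescence signal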
HSP90 inh = inhibitors of HSP90 luciferase refolding in rabbit reticulocyte lysate. luciferase refolding luminescence, 3 h. inhibition, % at 5.6 µM. 290,000 tested, 0.91% active;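 active = inhibition above the screen-wide mean plus 3 SD, computed separately per campaign, cut at about 16% in these data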;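 note: 0% = DMSO wells and 100% = 60 µM geldanamycin wells; inhibitors lower the luminescence because luciferase stays unfolded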
HIF act = HIF pathway transcriptional activation | AID 1910 | 300,000 tested, 0.32% active | U2OS HRE-luciferase reporter, luminescence; normalized: DMSO 0%, desferrioxamine 100% | activation, % at 7.5 µM (by protocol);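 active = mean activation of at least 10% of the iron chelator positive control signal, with at least half of replicates also reaching 10%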
HSF-1 act = increases HSF-1 driven luciferase reporter signal; 300,000 tested, 1.7% active; NIH3T3-HGL HSF-1 luciferase reporter, MG132, 8 h; 100% = twice DMSO control signal; activation, % at 9 µM;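 active = mean replicate activation of at least 50% with a set share of replicates each reaching 50%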;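 note: 0% = median of the neutral control wells and 100% = twice that signal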
HSP90 inh confirm = confirmation of HSP90 inhibitors | shares compounds with HSP90 inh | AID 1846 | rabbit reticulocyte lysate, luciferase refolding luminescence, 3 h | inhibition, % at 5.9 µM | 2,300 tested, 64% active; in the data active = inhibition above about 18%;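 note: 0% = vehicle wells and 100% = reference inhibitor wells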
luciferase ctr = counter-screen for HSP90 inhibitors: inhibitors of firefly luciferase; inhibition, % at 5.9 µM; shares compounds with HSP90 inh; AID 1847; 2,300 tested, 48% active; purified native firefly luciferase, luminescence;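 active = inhibition above the mean inhibition of all tested sample wells plus 3 SD, cut at about 10% in these data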;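 note: 0% = DMSO with luciferase and 100% = wells lacking luciferase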
Target sequence (P08659 whole entry, looked up): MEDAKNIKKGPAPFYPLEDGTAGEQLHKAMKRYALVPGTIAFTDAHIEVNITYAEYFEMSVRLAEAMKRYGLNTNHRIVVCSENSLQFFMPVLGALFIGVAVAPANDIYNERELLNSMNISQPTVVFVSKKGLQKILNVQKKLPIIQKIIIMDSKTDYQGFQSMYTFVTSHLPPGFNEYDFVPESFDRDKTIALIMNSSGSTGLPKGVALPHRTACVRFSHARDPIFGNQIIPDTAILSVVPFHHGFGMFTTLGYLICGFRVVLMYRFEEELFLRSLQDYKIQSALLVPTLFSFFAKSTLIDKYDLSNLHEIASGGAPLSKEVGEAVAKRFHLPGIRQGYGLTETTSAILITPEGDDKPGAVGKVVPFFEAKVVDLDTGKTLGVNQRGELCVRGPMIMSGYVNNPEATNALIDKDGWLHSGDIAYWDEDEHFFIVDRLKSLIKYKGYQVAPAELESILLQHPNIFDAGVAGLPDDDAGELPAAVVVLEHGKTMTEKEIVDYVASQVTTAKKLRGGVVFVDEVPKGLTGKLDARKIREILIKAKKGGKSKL
Starred values were filed as active, the others as inactive; nt = no result given.

SMILES	ARNT TACC3 PPI	HSF1 inh	HSP90 inh	HIF act	HSF-1 act	HSP90 inh confirm	luciferase ctr
c1c2c(cc3sc(N4CCOCC4)nc13)OCO2	2	11	2	1	41	nt	nt
C[C@H]1CN([C@@H](C)CO)S(=O)(=O)c2ccc(-c3ccccc3)cc2O[C@@H]1CN(C)Cc1ccncc1	-6	nt	nt	nt	nt	nt	nt
Cc1ccc2oc(=O)c(/C=C(\O)c3ccco3)nc2c1	2	4	37*	0	-2	37*	-23
COc1ccc(C(=O)c2coc3ccc(O)c(CN4CCCC4)c23)cc1	5	13	50*	0	18	0	-5
O=[N+]([O-])c1ccc(N=Nc2ncc[nH]2)cc1	-1	-66*	55*	6	-66	57*	-18
O=C(Nc1ccc(-c2nc3ccccc3o2)cc1)C1CCCO1 (stereo not drawn)	4	8	6	-1	28	nt	nt
Cc1ccccc1NC1=C/C(=N\S(=O)(=O)c2ccc(C(=O)O)cc2)c2ccccc2C1=O	31	-9	98*	-14	-1	96*	-11
CN1[C@@H]2Cn3c(ccc(-c4ccc(F)cc4)c3=O)[C@H]1[C@@H](C(=O)Nc1nccs1)[C@@H]2CO	1	nt	nt	nt	nt	nt	nt
O=C(NCc1ccco1)C1CCCN(S(=O)(=O)Cc2ccccc2)C1 (stereo not drawn)	-5	-8	49*	0	-6	-2	-8
COc1cc(C2Nc3ccccc3C(=O)N2c2ccc3c(c2)OCCO3)ccc1OCC(C)C (stereo not drawn)	-14	20	45*	-1	48	4	-10
COc1ccccc1C(=O)N1C[C@H]2[C@@H](c3ccccc31)[C@H](CO)N2C(=O)C1CCOCC1	-2	nt	nt	nt	nt	nt	nt
COc1ccc(-c2cc(C(=O)N3CCCC3)no2)cc1	0	-1	39*	-1	24	57*	42*
Cc1c(C)c2ccc(OCC(=O)Nc3nccs3)cc2oc1=O	-1	3	58*	-4	5	73*	56*
Cc1ccc(S(=O)(=O)N[C@@H]2CC[C@@H](CC(=O)NCc3ccccc3F)O[C@@H]2CO)cc1	8	nt	nt	nt	nt	nt	nt
CO[C@@H]1CN(C)C(=O)c2cc(NC(=O)C3CCC3)ccc2OC[C@H](C)NC[C@H]1C	-5	nt	nt	nt	nt	nt	nt
COc1ccc2cnn(CCOc3ccccc3)c(=O)c2c1OC	nt	14	21*	0	8	32*	20*
CCC(=O)N[C@H]1CC[C@H](CCNC(=O)Nc2ccc(C(F)(F)F)cc2)O[C@@H]1CO	8	nt	nt	nt	nt	nt	nt
CC(=O)Nc1cccc(-c2csc(Nc3ccccn3)n2)c1	2	-5	19*	0	1	9	-10
CCN1CCN(Cc2ccc(NC(=O)Nc3ccccc3)cc2)CC1	2	-42	20*	nt	-49	29*	9
C[C@@H]1CCCCO[C@H](CN(C)CC2CCCCC2)[C@@H](C)CN([C@H](C)CO)C(=O)c2cc(NC(=O)Nc3ccc4c(c3)OCO4)ccc2O1	11	nt	nt	nt	nt	nt	nt
Cc1ccc(N=C2NC(=O)/C(=C/c3cccn3C)S2)cc1	1	16	-5	6	18	nt	nt
O=C(c1cn(-c2ccccc2)nc1-c1ccc(Br)cc1)N1CCOCC1	nt	-6	95*	0	16	1	-1
Cc1ccc2oc(=O)c(/C=C(\O)C(C)(C)C)nc2c1	7	-1	1	-1	20	nt	nt
C[C@@H]1CCCCO[C@H](CN(C)C(=O)Nc2ccc3c(c2)OCO3)[C@@H](C)CN([C@@H](C)CO)C(=O)c2cc(NC(=O)c3ccncc3)ccc2O1	9	nt	nt	nt	nt	nt	nt
OC(COc1cccc2ccccc12)CN1CCN(c2ccccc2)CC1 (stereo not drawn)	-1	1	12	0	-1	7	0
SMILES	ARNT TACC3 PPI	HSF1 inh	HSP90 inh	HIF act	HSF-1 act	HSP90 inh confirm	luciferase ctr
COc1cc(/C=N/Nc2nc3ccccc3s2)cc([N+](=O)[O-])c1O	-3	18	29*	2	6	-11	-30
CC1CCC/C(=C\Nc2ccc(C(=O)O)cc2)C1=O (stereo not drawn)	6	-9	37*	1	-22	61*	22*
C[C@H]1CN([C@@H](C)CO)C(=O)Cc2cc(NS(=O)(=O)c3ccc(F)cc3)ccc2O[C@@H]1CN(C)C	-5	nt	nt	nt	nt	nt	nt
O=C(c1ccccc1)c1c2c(cc3sc4ccccc4[n+]13)-c1cccc3cccc-2c13	23	nt	11	nt	nt	nt	nt
Cc1oc(-c2nc3ccccc3n2C)cc1C(=O)c1ccccc1	nt	-3	17*	0	5	57*	46*
O=C1C(Cl)=C(NCc2cccnc2)C(=O)c2ccccc21	23	33	18*	-11	40	5	-3
O=c1oc(Nc2ccc(F)cc2)nc2ccccc12	-2	12	18*	1	23	9	-21
O=C(COC(=O)c1ccc(S(=O)(=O)N2CCCCC2)cc1)Nc1ccccc1Cl	-11	nt	nt	nt	nt	nt	nt
O=C(O)c1cc(N/N=C/c2cccnc2)ccc1Cl	-6	-5	30*	0	2	39*	-4
C[C@@H](NC(=O)C[C@H]1C=C[C@@H](NC(=O)C2CCC2)[C@H](CO)O1)c1ccccc1	-4	nt	nt	nt	nt	nt	nt
CCc1ccc(NC(=O)c2cnn3ccccc23)cc1	4	-32	65*	-3	-30	78*	71*
O=S(=O)(Nc1ccc2c(c1)OCCO2)c1cccc2nsnc12	-3	-59*	20*	-2	-67	31*	50*
COc1cccc(-c2nc3ccccc3s2)c1O	0	39	17*	0	90*	38*	32*
COc1cccc(CNCCNC(=O)c2nonc2N)c1	nt	3	-1	0	12	nt	nt
CC1CCN(c2ccc(-c3cccs3)nn2)CC1	-2	-67*	81*	-9	-72	90*	84*
O=C(CSC(=S)N1CCCC1)NCCc1ccccc1	-3	3	nt	0	14	nt	nt
C/C(=N\OCc1cccc(C(=O)O)c1)c1ccc(Cl)cc1	nt	7	71*	-1	11	86*	87*
C[C@H](CO)N1C[C@H](C)[C@H](CN(C)Cc2ccc(C(F)(F)F)cc2)OCCCC[C@H](C)Oc2ccc(NC(=O)C3CCCCC3)cc2C1=O	5	nt	nt	nt	nt	nt	nt
O=C1c2ccccc2NC(c2ccc3c(c2)OCCO3)N1c1ccc2c(c1)OCCO2 (stereo not drawn)	8	8	22*	0	11	17*	3
Cc1cccc(CC(=O)N2CCC(N3CCC(C(=O)N4CCOCC4)CC3)CC2)c1	2	-8	51*	0	-1	-7	-8
Cc1ccc(S(=O)(=O)N[C@H]2CC[C@H](CC(=O)NCCCN(C)C)O[C@H]2CO)cc1	-8	nt	nt	nt	nt	nt	nt
